Common to all, as to assay type: functional
Experiment [1] addresses Solute carrier family 2, facilitated glucose transporter member 1 (Homo sapiens) (UniProt P11166). Description: ST_JUDE_LEISH: Cytotoxicity at 2uM final concentration against transgenic Leishmania Mexicana promastigotes LmGLUT1 that are glucose transport deficient and complemented with the human glucose transporter GLUT1. Activity is measured by DNA content using SYBR green in vitro.

Experiment [2] concerns the target Hexose transporter 1 (Plasmodium falciparum) (UniProt O97467). The experiment is described as follows: ST_JUDE_LEISH: Cytotoxicity at 2uM final concentration against transgenic Leishmania Mexicana promastigotes LmPfHT that are glucose transport deficient and complemented with the Plasmodium falciparum hexose transporter. Activity is measured by DNA content using SYBR green in vitro.

Experiment [3] deals with Glucose transporter (Leishmania mexicana) (UniProt O61059). Description: ST_JUDE_LEISH: Cytotoxicity at 2uM final concentration against transgenic Leishmania Mexicana promastigotes LmGT2 that are glucose transport deficient and complemented with the L. Mexicana glucose transporter 2. Activity is measured by DNA content using SYBR green in vitro.

Results on 35 compounds are retold here after ChEMBL document CHEMBL3433997, “St. Jude Leishmania screening dataset” (2016).

For orientation: inhibition means the drop in the measured response relative to a control, in per cent.

Chain of Solute carrier family 2, facilitated glucose transporter member 1 (Homo sapiens) (P11166 whole entry): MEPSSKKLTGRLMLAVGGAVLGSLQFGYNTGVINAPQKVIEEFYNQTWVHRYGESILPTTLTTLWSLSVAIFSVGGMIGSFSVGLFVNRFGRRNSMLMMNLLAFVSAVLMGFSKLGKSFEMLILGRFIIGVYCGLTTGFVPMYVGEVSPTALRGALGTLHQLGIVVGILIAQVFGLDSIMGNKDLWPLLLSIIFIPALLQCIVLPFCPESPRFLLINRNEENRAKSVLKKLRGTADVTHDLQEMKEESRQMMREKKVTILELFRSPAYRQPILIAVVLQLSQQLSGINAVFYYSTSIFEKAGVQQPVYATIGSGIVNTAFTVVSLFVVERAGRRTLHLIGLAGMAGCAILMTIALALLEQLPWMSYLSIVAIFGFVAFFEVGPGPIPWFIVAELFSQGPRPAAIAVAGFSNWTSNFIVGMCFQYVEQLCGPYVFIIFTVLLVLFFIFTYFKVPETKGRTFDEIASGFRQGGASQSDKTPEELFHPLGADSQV

On to `COc1ccc2nccc([C@@H](O)CN3CCC(NCc4ccc5c(c4)NC(=O)CS5)CC3)c2c1`, for which the inhibition in experiment [1] is 1.65%; in experiment [2] it was 4.15%; in experiment [3], -0.16%.

In the case of `Cc1c(F)cc(C(=O)NC2CC2)cc1-c1ccc2c(c1)c(C)nn2S(=O)(=O)c1cccs1`, the inhibition in experiment [1] was 4.6%; in experiment [2], 3.16%; in experiment [3], 2.8%.

Turning to `CSc1nc2nc(C)c(Cc3cccc(F)c3)c(C)n2n1`, the inhibition was -1.07% in experiment [1], -0.45% in experiment [2] and 0.34% in experiment [3].

With `Cc1[nH]c2ccccc2c1C1CCN(CCCCNC(=O)c2ccc(-c3ccc(C#N)cc3)cc2)CC1`, the inhibition worked out at 11.2% in experiment [1], 9.94% in experiment [2] and 10.3% in experiment [3].

In the case of `CN1N=C2c3ccccc3CCC2C1c1ccc(C#N)cc1` (stereo not given), the figures for the inhibition in experiment [1], in experiment [2] and in experiment [3] were 12.4%, 9.98% and 7.86%, respectively.

On to `CC[C@H]1CN2CCc3c([nH]c4ccccc34)[C@@H]2C[C@@H]1CC1c2cc(OC)c(OC)cc2CCN1C` (stereo not given in full), for which the inhibition turned out to be 9.81% in experiment [1], 10% in experiment [2] and 9.79% in experiment [3].

In the case of `COc1cc2nc(N3CCC(CNC(=O)c4ccc(-c5cccc(C#N)c5)cc4)CC3)nc(N)c2cc1OC`, the results for the inhibition in experiment [1], in experiment [2] and in experiment [3] were 3.6%, 2.28% and 2.21%, respectively.

As to `CCN(CC)CCCNc1nccc(N2CCc3ncnc(Nc4ccc(OCc5cccc(F)c5)c(Cl)c4)c3C2)n1`, the inhibition is 7.17% in experiment [1], 9.1% in experiment [2] and 7.87% in experiment [3].

As to `Cc1cc2nc(-c3ccc(C(=O)NC4CCN(Cc5ccccc5)CC4)cc3)[nH]c2cc1C`, the inhibition in experiment [1] turned out to be 14.1%; in experiment [2], 12.9%; in experiment [3] it was 10.7%.

As to `Cc1cccc2nc(-c3ccc(-c4ccc(NC(=O)NCc5cccc(F)c5)cc4)cc3)[nH]c12`, the inhibition in experiment [1] is 11.4%; in experiment [2] it was 12.2%; in experiment [3] it was 10.3%.

As for `C=CCn1cc(C2CCN(CCCCNC(=O)c3sc(-c4ccc(C(F)(F)F)cc4)nc3CO)CC2)c2cc(OC)ccc21`, the inhibition in experiment [1] stood at 1.93%; in experiment [2] it was 3.91%; in experiment [3], 4.35%.

In the case of `N#Cc1cccc(Nc2nccc(Nc3ccc(Oc4ccccc4)cc3)n2)c1`, the results for the inhibition in experiment [1], in experiment [2] and in experiment [3] were 6.87%, 5.4% and 0.2%, respectively.

Consider `NS(=O)(=O)c1cccc(-c2ccc3c(O)ncnc3c2)c1`, for which the inhibition in experiment [1] was 4.08%; in experiment [2] it was 3.82%; in experiment [3], 5.44%.

Regarding `O=C(Nc1ccccc1)Nc1cccc(-c2nn3c(OCC4CCCCN4)cccc3c2-c2ccncc2)c1` (stereo not given), the inhibition amounted to 5.24% in experiment [1], 1.67% in experiment [2] and 1.3% in experiment [3].

Take `COc1ccc2nccc(N(C)CC3(O)CCC(NCc4cc5c(cn4)OCCO5)CC3)c2n1` (stereo not given): the inhibition in experiment [1] was 1.51%; in experiment [2] it was 1.7%; in experiment [3], 1.71%.

For `Cc1cccc2nc(-c3ccc(-c4ccc(CNCc5cnn(-c6ccccc6)n5)cc4)cc3)[nH]c12`, the inhibition in experiment [1] came to 1.08%; in experiment [2] it was 1.39%; in experiment [3], 1.19%.

As for `O=C(/C=C/c1ccc(Cl)c(Cl)c1)NCCCCCN1CCCC(C(=O)Nc2ccc(Cl)cc2)C1` (stereo not given), the inhibition was 3.76% in experiment [1], 5.09% in experiment [2] and 2.58% in experiment [3].

Turning to `O=C(Cn1c(CCc2cccc(F)c2F)cc(=O)c2cccnc21)N(CCCn1ccnc1)Cc1ccc(-c2ccc(C(F)(F)F)cc2)cc1`, the figures for the inhibition in experiment [1], in experiment [2] and in experiment [3] were 2.11%, 1.17% and 0.71%, respectively.

As to `Cc1cc(N[C@@H](CC(C)C)C(=O)NCCOc2ccccc2)nc(NCCc2ccccc2)n1`, the inhibition in experiment [1] amounted to 1.89%; in experiment [2], 0.4%; in experiment [3], 2.69%.

For `CCCC(C)Nc1nc(C)cc(N[C@@H](CC(C)C)C(=O)NC2CCCC2)n1` (stereo not given in full), the inhibition is 2.53% in experiment [1], 4.34% in experiment [2] and 3.26% in experiment [3].

Turning to `CN1CCC(Oc2cc(NC(=O)Nc3ccc(-c4ccncc4)c(C(F)(F)F)c3)ccc2Cl)CC1`, the inhibition in experiment [1] was found to be 12.6%; in experiment [2], 10.6%; in experiment [3] it was 7.11%.

Consider `CC(=O)c1ccc(NC(=O)Nc2ccc3nccc(N4CCN(C)CC4)c3c2)cc1`, for which the results for the inhibition in experiment [1], in experiment [2] and in experiment [3] were 1.22%, 1.77% and 1.46%, respectively.

As to `CCn1cc(C=C2Oc3c(ccc(O)c3CN3CCCCC3)C2=O)c2cc(OC)ccc21`, the inhibition in experiment [1] was 3.02%; in experiment [2] it was 2.04%; in experiment [3], -0.31%.

On to `CN(CCN)Cc1cccc(-c2ccc(-c3nc4cc(C(F)(F)F)ccc4[nH]3)s2)c1`, for which the figures for the inhibition in experiment [1], in experiment [2] and in experiment [3] were 10.8%, 11.3% and 8.17%, respectively.

Take `O=C(/C=C/c1ccc(Cl)c(Cl)c1)NCCCCCCN1CCCN(C(=O)Nc2ccc(Cl)c(C(F)(F)F)c2)CC1`: the values for the inhibition in experiment [1], in experiment [2] and in experiment [3] were -1.95%, 0.9% and -1.22%, respectively.

Turning to `CCN1C(=O)C(CC(=O)Nc2cccc(Cl)c2)N(Cc2ccc(OC)c(OC)c2)C1=S` (stereo not given), the inhibition in experiment [1] came to 0.59%; in experiment [2], 4.35%; in experiment [3], 0.57%.

In the case of `O=S(=O)(Nc1ccc(CCN2CCC(N3CCCCC3)CC2)cc1)c1ccc(Cl)cc1`, the results for the inhibition in experiment [1], in experiment [2] and in experiment [3] were 1.32%, 2.6% and 2.94%, respectively.

On to `CC(C)(C)N1CCC(N(Cc2ccc(-c3ccc(C(F)(F)F)cc3)cc2)C(=O)Cn2c(CCc3cccc(F)c3F)nc(=O)c3cccnc32)CC1`, for which the inhibition came to 2.09% in experiment [1], 0.99% in experiment [2] and 0.47% in experiment [3].

Regarding `COc1ccccc1CCNc1nc(C)cc(N[C@@H](Cc2ccccc2)C(=O)NCc2cccs2)n1`, the inhibition in experiment [1] stood at 2.42%; in experiment [2], 2.49%; in experiment [3], 0.42%.

Regarding `Clc1ccc(-c2cc3c(NCc4ccncc4)nccc3s2)cc1`, the results for the inhibition in experiment [1], in experiment [2] and in experiment [3] were 6.24%, 4.38% and 2.2%, respectively.

For `COc1ccc(-c2cc(C(=O)N[C@@H](CC3CCCCC3)C(=O)NC3CCCc4ccccc43)ccc2O)cc1` (stereo not given in full), the inhibition in experiment [1] was 0.11%; in experiment [2] it was -0.02%; in experiment [3] it was 1.1%.

In the case of `OCc1ccc2nc3c(cc2c1)-c1cccc2cccc-3c12`, the results for the inhibition in experiment [1], in experiment [2] and in experiment [3] were 3.6%, 1.82% and 2.11%, respectively.

As to `Cc1cc(=NN=CC=Cc2ccccc2)c2ccccc2[nH]1`, the inhibition in experiment [1] stood at 1.28%; in experiment [2], 2.74%; in experiment [3], 0.81%.

In the case of `COc1cc2nc(NCCn3nc(C)cc3C)nc(NCCc3ccccc3)c2cc1OC`, the inhibition in experiment [1] is -0.49%; in experiment [2], 5.15%; in experiment [3], 1.08%.

Consider `COc1cc(C(=O)NC2CCN(Cc3ccccc3)CC2)ccc1-c1nc2cc(Cl)c(Cl)cc2[nH]1`, for which the inhibition in experiment [1] was found to be 0.11%; in experiment [2], 1.66%; in experiment [3] it was 0.13%.
